# Screens: PubChem, Broad Institute
# A1 inhib: inhibitors of A1. MEF A1-2A-BIM cells, caspase-Glo luminescence, 3 h; percent of clofoctol signal, DMSO as zero. caspase activation, % (concentration not given with the values). hit rate 0.51% among 21,000. AID 2241;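 active = most replicate scores above 10, or exactly half above 10 with mean activity above 10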;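 also: effector caspase 3 and 7 activity cleaving a DEVD luciferin substrate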
# BJeLR viability: compounds reducing viability of BJeLR cells; viability loss activity score, % (concentration not given with the values); hit rate 0.64% among 30,000; AID 2275; BJeLR fibroblasts viability, CellTiterGlo ATP luminescence, 48 h; HRASV12, hTERT and SV40 LT/ST transformed; in the data active = viability loss activity score above about 50%;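 also: higher score means fewer live cells and less ATP luminescence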
# Starred values were filed as active, the others as inactive; u = inconclusive; x = no result given. In the library only some 0.89% were active in any assay of this set; here they are far more common.
SMILES,A1 inhib,BJeLR viability
O=C(CSc1nc2ccccc2o1)OCc1ccccc1,0,2
Cc1nc(Oc2ccc3c(C)cc(=O)oc3c2)c2c3c(sc2n1)CCC3,-1,3
CCCCC[C@H](O)CC(=O)CCc1ccc(O)c(OC)c1,0,3
COc1ccc(S(=O)(=O)NC(C)C)cc1,0,-8
CC1(C)CC[C@]2(C(=O)O[C@@H]3O[C@H](CO)[C@@H](O)[C@H](O)[C@H]3O)CC[C@]3(C)C(=CCC4[C@@]5(C)CC[C@H](O[C@@H]6O[C@H](C(=O)O)[C@@H](O[C@@H]7O[C@H](CO)[C@@H](O)[C@H](O)[C@H]7O)[C@H](O)[C@H]6O)C(C)(C)C5CC[C@]43C)C2C1 (stereo not given in full),0,2
CNC[C@@H]1Oc2c(NC(=O)Nc3ccc(F)cc3)cccc2C(=O)N([C@H](C)CO)C[C@H]1C,x,0
CC1(C)CC[C@@]2(C(=O)O[C@@H]3O[C@H](CO)[C@@H](O)[C@H](O)[C@H]3O)C(C1)C1=CCC3[C@@]4(C)CC[C@@H](O[C@@H]5O[C@H](C(=O)O)[C@@H](O[C@@H]6OC[C@@H](O)[C@H](O)[C@H]6O)[C@H](O)[C@H]5O)C(C)(C)C4CC[C@@]3(C)[C@]1(C)C[C@H]2O (stereo not given in full),0,0
C/C=C(/C)C(=O)O[C@@H]1c2cc(OC)c(OC)cc2-c2c(ccc(OC)c2OC)C[C@H]2C(=O)OC[C@H]12,0,12
COC(=O)c1cc(NC(=O)c2cccc(Cl)c2)cc(C(=O)OC)c1,0,-2
O=C(Oc1ccc(C2SCCS2)cc1)c1cccc(C(F)(F)F)c1,0,0
C=CCn1c(=S)sc2c(SCC(N)=O)ncnc21,x,7
C=CCn1c(Sc2ncnc3c2cnn3-c2ccccc2)nnc1-c1ccncc1,1,69*
Clc1ccc(CSCc2nc3ccccc3[nH]2)cc1,0,-2
COc1ccc(-c2nc3ccccc3s2)cc1,-7,60*
c1ccc(-c2nc(C34CC5CC(CC(C5)C3)C4)cs2)cc1,-1,13
S=C(Nc1ccccc1)N1CCN(c2ccc3nnc(-c4ccccc4)n3n2)CC1,-1,4
CCc1ccc(CNC(=O)CN2C(=O)CSc3ncccc32)cc1,1,-8
CC1(C)C(=O)C=C[C@@]2(C)C1C=C[C@]1(C)C2CC[C@@]2(C)[C@H](c3ccoc3)OC(=O)C3OC321 (stereo not given in full),1,12
CC1CC(=O)[C@]2(C)CC[C@]3(C)C(C(=O)C(O)C4[C@@]5(C)CC[C@H](O)C(C)(C(=O)O)C5CC[C@]43C)C2C1C (stereo not given in full),3,106*
Cc1cc(NCn2ncc3ccccc3c2=O)ccc1Br,5,-13
COc1cc2c(cc1OC)C(C)N(C(=O)CN1C(=O)CCc3ccccc31)CC2 (stereo not given),0,-1
Cc1ccccc1CSCCC(=O)NC1CCCCC1,1,15
Cc1cccc(N2C(=NC(=O)c3ccc(Br)cc3)SC3CS(=O)(=O)CC32)c1 (stereo not given),x,-1
C=C(C)CC1(NC(C)c2ccccc2)CCCCC1 (stereo not given),9.8*,0
CCOc1ccc(NC(=O)C2(c3ccccc3)CCOCC2)cc1,1,-1
SMILES,A1 inhib,BJeLR viability
CCCCCCN(CCCCCC)C(=O)Cc1c(-c2ccc(F)cc2)[nH]c2ccccc12,-1,2
CC(C)NC(=O)N(C)C[C@@H]1Oc2ccc(NC(=O)Cn3cnnn3)cc2C(=O)N([C@@H](C)CO)C[C@@H]1C,-1,-1
O=C(CSc1nc2c(c(=O)n1Cc1ccccc1)SCC2)NC1CCCC1,1,-1
O=C1C=CC(=O)c2c(O)c(Cl)c(Cl)c(O)c21,-5,54*
CCCc1c(C(=O)O)c(O)cc2c1C(=O)c1c(O)cccc1C2=O,1,2
CC1OC(OC2C(CO)OC(OC(=O)[C@]34CCC(C)(C)CC3C3=CCC5[C@@]6(C)CC[C@H](OC7OC(C)C(OC8OCC(O)(COC9OCC(O)C(OC%10OCC(OC%11OCC(O)(CO)C%11O)C(O)C%10O)C9O)C8O)C(O)C7O)C(C)(C)C6CC[C@@]5(C)[C@]3(C)CC4)C(O)C2O)C(O)C(O)C1O (stereo not given in full),12*,4
CCCn1nc(NC(=O)c2cccc(Cl)c2)c2cc3cc(C)ccc3nc21,12*,-7
CC(C)=CCc1c(O)cc(O)c2c1O[C@H](c1ccccc1)CC2=O,23*,2
CCc1ccc(NC(=O)C(CC)Sc2nc3ccsc3c(=O)n2C2CC2)cc1 (stereo not given),0,-11
CCCN1C/C(=C/c2ccc(OC)cc2)C(=O)/C(=C/c2ccc(OC)cc2)C1,x,70*
CC1OC(O[C@H]2CC[C@@]3(C)C(CC[C@]4(C)C3CC=C3C5CC(C)(C)CC[C@]5(C(=O)OC5OC(CO)C(OC6OC(CO)C(O)C(O)C6O)C(O)C5O)CC[C@]34C)C2(C)C)C(O)C(O)C1OC1OCC(O)(COC2OCC(O)C(OC3OCC(OC4OCC(O)(CO)C4O)C(O)C3O)C2O)C1O (stereo not given in full),0,-5
COc1ccccc1C1CCN(Cc2cccc3ccccc23)CC1,2,2
COc1cc(CC(C)C(C)Cc2ccc(O)c(OC)c2)ccc1O (stereo not given),8,118*
Cc1nc(Oc2ccc(NC(=O)c3ccccc3)cc2)c2c3c(sc2n1)CCC3,29*,8
CCC(C)CC(C)/C=C\C1OC2=C(C(=O)OC2(C)O)C(O)C1O (stereo not given),8,104*
CC[C@]1(O)C[C@H]2CN(CCc3c([nH]c4ccccc34)[C@@](C(=O)OC)(c3cc4c(cc3OC)N(C=O)[C@H]3[C@@](O)(C(=O)OC)[C@H](OC(C)=O)[C@@]5(CC)C=CCN6CC[C@]43[C@@H]65)C2)C1,5,61*
CC(=O)N[C@H]1[C@H](O[C@H]2CC[C@@]3(C)C(CC[C@]4(C)C3CC=C3[C@@H]5CC(C)(C)CC[C@]5(C(=O)OC5OCC(O)C(O)C5O)C(O)C[C@]34C)C2(C)C)O[C@H](COC2OCC(O)C(OC3OCC(O)C(O)C3O)C2O)[C@@H](O[C@@H]2O[C@@H](C)[C@H](O)[C@@H](O)[C@H]2O[C@@H]2O[C@@H](C)[C@H](O)[C@@H](O)[C@H]2O)[C@@H]1O (stereo not given in full),35*,1
CN(C)c1ncnc2c1ncn2C1OC(CO)C(N)C1O (stereo not given),1,20
CCCc1ccc(O)c(N)c1,1,-7
c1ccc2[nH]c(-c3nc4ccccc4s3)nc2c1,-7,101*
CCCCCC(=O)Cc1cc(O)c(O)c2c1C(=O)Oc1cc(O)c(C(=O)O)c(CCCCC)c1O2,1,99*
C[C@@H]1C[C@@H]2O[C@H]2/C=C/C=C\C(=O)Cc2c(Cl)c(O)cc(O)c2C(=O)O1,0,81*
C=CCn1c(=S)sc2c(Sc3nnc(-c4ccco4)o3)ncnc21,u,63*
c1ccc2[nH]c(-c3cscn3)nc2c1,-5,59*
C=CCc1ccc(O[C@@H]2O[C@H](CO)[C@@H](O)[C@H](O)[C@H]2O)c(O[C@@H]2O[C@H](CO)[C@@H](O)[C@H](O)[C@H]2O)c1,0,70*
SMILES,A1 inhib,BJeLR viability
Cc1ccc(OCC(=O)Oc2ccc(C)cc2)cc1,0,4
CSc1nc2c(sc(=S)n2-c2ccccc2C)c(=O)n1-c1ccccc1C,1,-1
CCn1c2c(c3cc(C4CCCCC4)ccc31)CCCC2=O,1,0
C[C@@H]1CC[C@]2(C(=O)O)CC[C@]3(C)C(=CCC4[C@@]5(C)CC[C@@H](O)[C@](C)(C(=O)O)C5CC[C@]43C)C2[C@H]1C (stereo not given in full),0,x
O=C(CCc1nc2cccnc2n1-c1ccccc1)NCCc1ccccc1,x,4
CCCCn1c(C(F)(F)F)nc2c(=O)oc3ccccc3c21,0,0
COc1ccc(S(=O)(=O)Nc2ccc3c(c2)C(=O)N([C@H](C)CO)C[C@@H](C)[C@@H](CN(C)C(=O)Nc2ccc(C(F)(F)F)cc2)O3)cc1,0,-2
